# Assay outcomes (PubChem)
# Shown is part of a subset that was picked to be rich in hits.
# CBX7 inh: inhibitors of human CBX7 binding to H3K27me3 peptide; hit rate 1.1% among 66,000; normalised signal (fraction of DMSO) (test concentration not listed); AID 1224903; AlphaScreen His6-CBX7 / biotin-H3K27me3 peptide binding; active compounds read low; O95931; in the data active = normalised signal below about 0.5
# Target sequence (O95931 whole entry, looked up): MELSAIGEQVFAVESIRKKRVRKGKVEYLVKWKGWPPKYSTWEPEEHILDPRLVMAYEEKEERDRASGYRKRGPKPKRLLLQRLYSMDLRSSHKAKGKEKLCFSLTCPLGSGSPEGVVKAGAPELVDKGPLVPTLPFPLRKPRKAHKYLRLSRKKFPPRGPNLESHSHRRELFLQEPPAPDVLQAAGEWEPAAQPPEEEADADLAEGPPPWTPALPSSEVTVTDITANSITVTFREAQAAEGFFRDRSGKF
# Numbers stand for hits; - = inactive; ! = a repeat was not active.
SMILES,CBX7 inh
COc1ccc(-c2nc(-c3ccccc3)c(-c3ccccc3)[nH]2)cc1O,-
COC(=O)c1c[nH]n2c(NC3CCC(C)CC3)c(-c3ccc(Cl)cc3)nc12 (centres undefined),0.33
Cc1ccc(Sc2cc(C(=O)NCCN3CCOCC3)c3ccccc3n2)cc1,-
Cc1ccc(NC2c3ccccc3C(=O)N2Cc2ccccc2)cc1 (centres undefined),-
COc1ccc(-c2nnc(Nc3cccc(O)c3)c3ccccc23)cc1,0.43
Clc1ccc(-c2csc(Nc3ccc4ccccc4c3)n2)cc1Cl,-
CC(C)(O)C#Cc1ccc(C(=O)N2CCN(c3ccccn3)CC2)o1,-
Cc1ccc(NC(=O)[C@H](Cc2ccccc2)N2Cc3ccccc3C2=O)cc1F,-
Oc1cccc(-c2nc(-c3ccccc3)c(-c3ccccc3)[nH]2)c1,0.34
CCc1nnc(NC(=O)c2ccc(S(=O)(=O)N3CCCCC3)cc2)o1,0.1
Cc1ccn2c(Nc3ccccc3C)c(-c3ccccn3)nc2c1,0.0084
O=C(Nc1c(-c2ccc(F)cc2)nc2ccccn12)c1ccc(Br)cc1,-
CC(C(=O)NCc1ccccn1)N1C(=O)COc2ccc(Cl)cc21 (centres undefined),-
C=CCN1C(=O)N(c2ccc(F)cc2)C(=O)C1CC(=O)Nc1ccc(OCC)cc1 (centres undefined),-
Nc1ccc(-c2ccc(-c3cnc4ccccc4n3)cc2)cc1,0.146
Cc1ccc(C(=O)CC2(O)C(=O)N(Cc3ccc(Cl)cc3)c3ccccc32)cc1 (centres undefined),-
Fc1ccc(-c2cc(-c3ccccc3)nc3ncnn23)cc1,-
O=C(Nc1ccccc1-c1nc2ccccc2s1)c1ccccc1,-
CCC(C)NC(=O)CNC(=O)c1nn(-c2ccc(OC)c(OC)c2)c(=O)c2ccccc12 (centres undefined),-
O=C(CN1C(=O)CSc2ncccc21)NCCCN1CCC(Cc2ccccc2)CC1,-
Cc1ccccc1Nc1nc(-c2ccccc2)c(CC(=O)O)s1,-
COc1ccc(CCNc2ccc3nncn3n2)c(OC)c1,-
Cc1ccc2c(c1)Oc1cc([N+](=O)[O-])cc(Oc3ccc(Cl)cc3)c1C(=O)N2,0.2
COc1ccc(C)cc1S(=O)(=O)NCCc1c(C)[nH]c2ccc(Br)cc12,-
Cc1cccc(N2CCN(C(=O)c3cc(-c4ccncc4)nc4ccccc34)CC2C)c1 (centres undefined),0.406
SMILES,CBX7 inh
CCN(CC)S(=O)(=O)c1ccc2c(c1)N(CC(=O)NC1CCCC(C)C1C)C(=O)CO2 (centres undefined),-
CCc1cc(-c2n[nH]c(C)c2-c2ccc3c(c2)OCCO3)c(O)cc1O,-
CCOc1ccccc1C1CC(=O)Nc2c1ccc(C)c2C (centres undefined),-
COc1ccc(N2CCN(C3CC(=O)N(c4cccc(Cl)c4)C3=O)CC2)cc1 (centres undefined),-
CCN1C(=O)c2ccccc2S(=O)(=O)c2ccc(C(=O)NCc3ccc(Cl)cc3)cc21,-
CCOCCCNC(=O)c1c[nH]c2ccc(S(=O)(=O)Nc3cc(C)cc(C)c3)cc2c1=O,-
COc1cc(C(=O)NCc2nnc(SCC(=O)Nc3cc(C)on3)o2)cc(OC)c1OC,0.0511
COc1ccccc1CNC(=O)c1cc2sc(Cl)cc2n1C,-
Cc1ccc(-c2nnc(Nc3cccc(O)c3)c3ccccc23)cc1,0.423
COc1cc(OC)c(OC)cc1CN1CCN(Cc2cccc(Br)c2)CC1,-
COC(=O)c1c[nH]n2c(NCCc3ccccc3)c(-c3cccc(OC)c3)nc12,-
Brc1cccc(-c2nc3ccccn3c2Nc2ccc3c(c2)OCCO3)c1,0.438
CC1CCN(S(=O)(=O)c2ccc(C(=O)Nc3nc(-c4ccncc4)cs3)cc2)CC1,-
COC(=O)c1ccc(NC(=O)Cn2cnc3c(nnn3Cc3ccccc3F)c2=O)cc1,-
Cc1ccc2c(c1)N(CCC(=O)NCc1ccccn1)C(=O)CO2,0.335
O=C(Nc1ccccc1C(=O)Nc1ccccn1)c1ccccc1,-
Cc1cccc(N2CCN(CCNC(=O)Nc3ccccc3)CC2)c1C,-
CCCOc1ccc(N2C(=O)CC(NCCc3ccccc3)C2=O)cc1 (centres undefined),-
CCCCN(C)S(=O)(=O)c1ccc(C(=O)Nc2ccc(-c3nc4ccccc4[nH]3)cc2)cc1,-
O=C1c2cccnc2C(Nc2ccc(F)c(Cl)c2)N1Cc1ccc(F)cc1 (centres undefined),-
O=C(Nc1ccc2c(c1)OCO2)[C@H](CSCc1ccccc1)N1Cc2ccccc2C1=O,-
c1ccc(-c2csc(Nc3ccccn3)n2)cc1,-
Oc1cccc2ccc(Oc3cccc4cccnc34)nc12,-
Cc1nc(Nc2cccc(C(F)(F)F)c2)c2c3c(sc2n1)CCCC3,-
O=C(NCc1ccccn1)c1ccc2c(=O)n(CCc3ccccc3)c(=O)[nH]c2c1,-
SMILES,CBX7 inh
Cc1ccc(NC(=O)C(=O)NCCCn2ccnc2)cc1Cl,-
C#CCOc1ccc(-c2nnc(Nc3ccc(F)cc3)c3ccccc23)cc1,-
Cc1ccccc1-n1c(=O)cc(N2CCOCC2)[nH]c1=O,-
COc1ccc(NC2c3ncccc3C(=O)N2Cc2ccc(F)cc2)cc1 (centres undefined),-
Cc1cccc(OCCn2c(C)nc3ccccc32)c1,-
COc1ccc(NC(=O)CC2C(=O)N(c3ccc(F)cc3)C(=O)N2Cc2ccc(C)cc2)cc1 (centres undefined),-
COc1ccc(N2CCN(CC(O)COc3ccc4c(c3)OCO4)CC2)cc1 (centres undefined),-
O=C(c1ccc(Cl)c(Cl)c1)N1CCN(c2ccc(N3CCOCC3)nn2)CC1,-
Cc1cc2ncn(CC(O)COc3ccccc3C)c2cc1C (centres undefined),0.17
CC(=O)NCC(=O)NC(C(=O)Nc1ccc2c(c1)OCO2)c1ccccc1 (centres undefined),-
CCOc1ccc2c(c1)c(=O)c(S(=O)(=O)c1ccccc1)cn2CC(=O)Nc1ccc(Cl)cc1,-
O=C1CCc2cc(S(=O)(=O)NC(C(=O)Nc3ccccc3F)c3ccccc3)ccc2N1 (centres undefined),-
COc1ccc2c(c1)c(CC(=O)NCCOc1ccccc1C)c(C)n2C(=O)c1ccc(Cl)cc1,-
Cc1cc(C)n(-c2nc3ccccc3nc2Nc2ccc(N(C)C)cc2)n1,0.22
CN(Cc1ccccc1)c1oc(COc2ccccc2F)nc1C#N,0.42
Cc1ccc2c(c1)N(CCC(=O)NCc1cccnc1)C(=O)CO2,-
CCOc1ccc2c(c1)c(=O)c(S(=O)(=O)c1ccccc1)cn2Cc1ccccc1,-
Cc1ccc(-c2nc(CS(=O)(=O)CC(=O)Nc3cc(Cl)ccc3Cl)c(C)o2)cc1,-
Cc1ccc(C)c(CN2C(=O)c3ccccc3S(=O)c3ccc(C(=O)NCC4CCCO4)cc32)c1 (centres undefined),-
CCOc1ccc(-c2cnc3ccccc3n2)cc1,-
COc1ccc(F)cc1CN1CCN(c2ncnc3sc4c(c23)CCCC4)CC1,-
Cc1cc(C)n(-c2nc3ccccc3nc2Nc2ccc3c(c2)OCCO3)n1,-
CC(NC(=O)c1csc2c1CCCCC2)c1ccccc1 (centres undefined),-
O=c1c(S(=O)(=O)c2ccc(F)cc2)c[nH]c2ccccc12,-
Cc1ccc(Nc2c(-c3ccc(Cl)cc3)nc3cc(C)ccn23)cc1,-
SMILES,CBX7 inh
O=S(=O)(c1ccc(F)cc1)N(CCCN1CCOCC1)Cc1cccs1,-
C=CCc1cc(C)ccc1OCC(O)CN1CCCCC1 (centres undefined),-
COC(=O)c1c(NC(=O)COc2ccc(Cl)cc2Br)sc2c1CCCC2,-
N#Cc1nc(COc2ccc(Cl)cc2)oc1NCCCn1ccnc1,-
O=C(NCCCN1CCOCC1)c1cc(-c2ccco2)on1,-
COc1cccc(-c2nc(-c3cccc(C)c3)no2)c1OC,-
CCCCCn1c(CCNC(=O)c2ccccc2)nc2ccccc21,-
CCN(CC)c1cc(C)c2cc(NC(=O)Cc3ccccc3OC)ccc2n1,-
COc1cccc(CNS(=O)(=O)c2ccc3[nH]cc(C(=O)O)c(=O)c3c2)c1,-
Cc1cccc(Nc2nc(-c3ccccn3)cs2)c1,0.16
